Sampled rows, rich in hits. Any-hit rate of the full collection: about 2.4%.
D2 PAM-1 = HTS Assay for Positive Allosteric Modulators of the Human D2 Dopamine Receptor: Primary Screen for Potentiators; 340,000 tested, 0.34% active; HEK293 T-REx D2, calcium flux, EC20 dopamine potentiation; AID 485347, 2010; D(2) dopamine receptor (Homo sapiens), P14416; potentiation, % at 10 µM;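 active = potentiation over 3 SD above the plate norm, cut at about 30% in these data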; note: 0% is about no effect
Target sequence (P14416 whole entry, looked up): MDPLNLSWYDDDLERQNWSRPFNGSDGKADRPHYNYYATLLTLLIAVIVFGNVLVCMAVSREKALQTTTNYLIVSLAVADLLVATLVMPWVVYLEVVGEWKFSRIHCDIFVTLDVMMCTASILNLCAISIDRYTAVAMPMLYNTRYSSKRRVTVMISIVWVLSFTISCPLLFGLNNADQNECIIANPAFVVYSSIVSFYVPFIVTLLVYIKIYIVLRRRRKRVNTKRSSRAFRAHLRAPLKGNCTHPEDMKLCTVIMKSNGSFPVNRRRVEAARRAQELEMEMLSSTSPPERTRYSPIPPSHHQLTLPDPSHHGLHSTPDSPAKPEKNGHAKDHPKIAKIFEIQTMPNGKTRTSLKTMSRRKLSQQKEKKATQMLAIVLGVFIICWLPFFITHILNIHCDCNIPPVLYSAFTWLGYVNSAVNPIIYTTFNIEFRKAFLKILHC
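Using a no-wash calcium dye in inducible, force-coupled HEK293 Trex cells expressing D2, we tracked fluorescence each second for 180 s after compound, then for 180 s after EC20 dopamine to detect augmented signalling.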
D2 PAM-2 = Beta-Arrestin HTS for Positive Allosteric Modulators of the Human D2 Dopamine Receptor: Potentiators | 360,000 tested, 0.23% active | AID 624464, 2012 | potentiation, % (test concentration not listed) | D(2) dopamine receptor (Homo sapiens), P14416 | DiscoveRx D2 beta-arrestin cells, luminescence, 90 min; 100% = 57 uM dopamine signal; in the data active = potentiation above about 50%; inconclusive = mostly about 30% to 49%
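D2 cells co-treated with compound plus 50 nM dopamine (EC20) for 90 min at 37 deg C to detect potentiation. Beta-arrestin recruitment was read as enzyme-fragment luminescence after 1 h at ambient temperature. Full response was set by 57 uM dopamine.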
D2 ag-1 = HTS Assay for Allosteric Agonists of the Human D2 Dopamine Receptor: Primary Screen for Agonists | D(2) dopamine receptor (Homo sapiens), P14416 | HEK293 T-REx D2 cells, calcium flux agonist mode | activation, % at 2 µM | 340,000 tested, 0.53% active | AID 485358, 2010;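 active = activation over 3 SD above normal in the single-dose calcium agonist read, cut at about 30% in these data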; note: 0% is about no effect
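Agonism scored from kinetic calcium signal (1 read/sec, 180 s) following compound pin transfer, after a 10 s baseline. Cells: HEK293 Trex line expressing inducible D2 receptor coupled to calcium, dye-loaded after overnight culture at 30 C.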
D2 ag-2 = Beta-Arrestin HTS for Positive Allosteric Modulators of the Human D2 Dopamine Receptor: Agonists; DiscoveRx PathHunter D2 beta-arrestin, luminescence, 90 min; 100% = 57 uM dopamine signal; AID 624465, 2012; activation, % (test concentration not listed); 360,000 tested, 0.084% active; D(2) dopamine receptor (Homo sapiens), P14416; in the data active = activation above about 40%; inconclusive = between about 15% and that limit
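Agonist mode: compounds alone added to overnight-plated D2 PathHunter cells for 90 min at 37 C, with 57 uM final dopamine (EC100) defining full response. Beta-arrestin recruitment detected by chemiluminescent reagent, read after 1 h at ambient temperature.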
D2 antag = HTS Assay for Allosteric Antagonists of the Human D2 Dopamine Receptor: Primary Screen for Antagonists; D(2) dopamine receptor (Homo sapiens), P14416; HEK293 TREx D2 cells, calcium flux, dopamine EC80; inhibition, % at 10 µM; 340,000 tested, 2% active; in the data active = inhibition above about 30%; inactive = below that, where a call was filed; note: 0% is about no effect
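In this primary screen, negative modulation is detected by tracking calcium flux after an EC80 dopamine challenge in inducible HEK293 T-REx D2 cells preexposed to test compound for 180 s.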
Numbers without * were called inactive; ? = inconclusive; · = no result given.

SMILES	D2 PAM-1	D2 PAM-2	D2 ag-1	D2 ag-2	D2 antag
COc1cccc(C2NC(=O)NC(C)=C2C(=O)Nc2ccc(C)cc2)c1OC (stereo not given)	-3.6	-19.3	-0.2	-3.3	31.0*
N#C/C(=C\c1ccc(N2CCCCC2)o1)C(=O)Nc1cccc(Br)c1	-6.1	-13.3	95.3*	-4.0	12.8
CCOC(=O)c1c(C)n(-c2ccccc2)c2ccc(OC(=O)c3ccccc3NC(=O)C(C)(C)C)cc12	-0.6	·	-0.2	·	·
CCCOc1ccc(NC(=O)c2c(-c3ccccc3)noc2C)cc1	-7.3	0.7	0.1	-6.1	1.4
CCCCN(C)C(=O)CSc1nc2ccccc2nc1Cc1ccc(C)cc1	-3.6	·	-0.4	·	·
CC(CCc1ccccc1)NC(=O)C(C)OC(=O)c1ccco1 (stereo not given)	8.5	0.3	-1.4	-2.4	-5.8
Cc1cc(C)c(S(=O)(=O)NCC(c2ccco2)S(=O)(=O)c2cccs2)c(C)c1 (stereo not given)	15.7	·	·	·	·
CCc1cc(=O)oc2cc(C)cc(OCC(=O)NC(Cc3c[nH]c4ccc(O)cc34)C(=O)O)c12 (stereo not given)	-12.2	20.3	0.6	7.1	48.3*
C[C@@H]1C2CC(C/C2=N\NC(=O)c2ccncc2)C1(C)C (stereo not given in full)	1.6	-4.6	0.3	-3.3	35.6*
O=C(Cc1ccc(F)cc1)NCCS(=O)(=O)N1CCN(c2ccccc2)CC1	-5.6	-6.0	10.0	?	46.0*
Cc1cc(C)n(C(=O)C(C)N2C(=O)c3ccccc3C2=O)n1 (stereo not given)	31.3*	-2.4	-0.5	-2.3	-7.2
COc1ccccc1NS(=O)(=O)c1cccc(C(=O)NCC(c2ccccc2OC)N2CCCC2)c1 (stereo not given)	-10.4	-42.7	0.1	-4.2	11.2
O=[N+]([O-])c1nn(-c2ccc3c(c2)OCCO3)n(O)c1=NCc1ccc(F)cc1	15.4	142.5*	-1.4	?	-11.1
CN(C)C=NC(=O)c1cc(C(=O)c2ccccc2)c[nH]1	-0.4	-1.2	0.0	-1.6	33.2*
CCOC(=O)C1=C(CC)Nc2ccccc2N=C1NC(=O)Nc1ccccc1OC	-26.2	-17.1	-0.8	-3.7	50.9*
Brc1ccccc1CN1CCN(Cc2c[nH]c3ccccc23)CC1	·	-15.1	·	-5.3	·
CCC(=O)Oc1ccc(C(=O)Nc2c[nH]c(=O)[nH]c2=O)cc1	-1.8	8.4	1.7	-2.1	34.6*
Cc1cc(C)cc(NC(=O)c2cc3c(=O)n(Cc4ccco4)ccc3nc2C)c1	-2.5	·	0.9	·	·
CC(C)(C)CC(=O)Nc1nnc(SCC(=O)NC2CCCCC2)s1	0.7	-4.4	1.8	-2.6	-3.9
CC1=CS/C(=C(/C#N)C(=O)NCc2ccco2)N1c1ccccc1	-0.5	-6.7	-0.4	-4.7	30.5*
CN1CCN(S(=O)(=O)c2cc([N+](=O)[O-])ccc2Cl)CC1	1.1	27.9	0.4	4.5	3.3
COc1cc(Cn2c(=O)sc3ccccc32)ccc1OCCC(C)C	-13.5	·	0.3	·	·
CCc1ccc(CNC(=O)c2ccc(OC)c(OC3CCN(C(C)C)CC3)c2)nc1	-9.7	-23.4	0.6	4.2	42.0*
CC(=O)c1cccc(N2C(=NC(=O)CCc3ccccc3)SC3CS(=O)(=O)CC32)c1 (stereo not given)	-1.8	-7.0	-0.3	-1.7	31.8*
c1ccc(Cn2cc(CNc3ccccc3)nn2)cc1	-3.4	-5.0	0.0	0.1	41.8*
SMILES	D2 PAM-1	D2 PAM-2	D2 ag-1	D2 ag-2	D2 antag
O=c1cc(-c2ccccc2)oc2cc(OCc3ccccc3)cc(O)c12	-8.0	-8.2	0.9	1.8	50.7*
COc1ccc(CC(=O)NNC(=O)c2ccc(NC(C)=O)cc2)cc1	9.5	1.5	0.7	-4.4	6.3
CCCN(CCC)CCNC(=O)C1CCN(S(=O)(=O)c2cccc3nsnc23)CC1	-6.0	-13.9	0.8	6.0	37.5*
Cn1c(=O)n(C)c2cc(NS(=O)(=O)c3ccc(F)cc3)c(NCc3ccccc3)cc21	-6.0	·	-0.2	·	·
O=C(CSc1nnc(-c2ccc(Cl)cc2)n1-c1ccc(Cl)cc1)N/N=C/c1ccco1	-8.7	17.4	-0.6	11.3	-9.4
Cc1ccccc1NC(=O)Cn1nnc(-c2ccc(CN3CCC(C)CC3)cc2)n1	-8.2	-15.4	1.6	0.4	33.3*
CC1CCCN(S(=O)(=O)c2cccc(C(=O)NCc3ccco3)c2)C1 (stereo not given)	·	-5.5	·	2.5	·
Cc1ccccc1CC(=O)NC1CCN(Cc2ccccc2)CC1	-37.4	-24.4	0.3	-1.0	56.1*
COc1cccc(NC(=S)N(CCCN2CCCC(C)C2)Cc2cccs2)c1 (stereo not given)	-28.4	-14.6	2.5	0.7	59.1*
COc1ccc2c(=O)c3c(=O)n(CCc4ccccc4)c(C)nc3oc2c1	·	-0.2	·	1.0	·
Cc1ccc(N=Nc2c(=O)[nH]n3c(=O)cc(C)[nH]c23)cc1	37.7*	-19.6	0.7	-7.5	14.1
O=C(c1ccc(Cl)c(S(=O)(=O)N2CCCCC2)c1)N1CCCCC1	-4.9	-12.7	0.1	-3.6	-8.0
COC(=O)CCN(c1ccccc1)C(CNS(=O)(=O)c1ccccc1)c1ccccc1 (stereo not given)	17.1	·	-1.1	·	·
N=c1c(S(=O)(=O)c2ccccc2)cc2c(=O)n3ccccc3nc2n1Cc1cccnc1	-8.1	-66.9	0.3	-4.6	44.4*
Clc1cccc(-c2ccc(CNCCCN3CCOCC3)o2)c1	-20.8	-19.6	-1.3	-2.9	91.6*
Cc1cc(SCC(=O)N2c3ccccc3NC(=O)CC2C)nc2ccccc12 (stereo not given)	·	-13.9	·	-1.3	·
Cc1cccc(Nc2nc3c(S(=O)(=O)c4ccc(Br)cc4)nnn3c3ccsc23)c1C	5.5	·	-0.4	·	·
CCOC(=O)c1c(CN2CCOCC2)oc2ccc(OC)cc12	31.3*	-11.1	0.4	-3.2	-10.6
Oc1ccccc1N1CCN(c2ncnc3scc(-c4ccc(F)cc4)c23)CC1	·	1.7	·	1.7	·
CC1=CC(c2ccccc2)n2nc(NS(=O)(=O)c3ccc(C)cc3)nc2N1 (stereo not given)	-3.2	-4.7	-0.7	0.0	120.8*
CC(=O)c1ccc(N2CCN(C(=O)CCS(=O)(=O)c3ccc4c(c3)oc(=O)n4C)CC2)cc1	-0.6	·	·	·	·
CCN(CC)CCn1c(NS(=O)(=O)c2ccc(C)cc2)nc2ccccc21	-19.4	-40.0	0.0	-2.4	51.4*
CCOC(=O)c1cc2c(c(CSc3nc4ccccc4c(=O)n3Cc3ccco3)c1)OCOC2	0.0	-1.7	0.6	-2.5	30.7*
COc1cc(/C=N/Nc2ccc3ccccc3c2)ccc1OC(=O)c1ccco1	-5.4	50.6*	-0.6	8.4	17.5
